Data as given in PubChem BioAssay AID720664 (National Center for Advancing Translational Sciences (NCATS), 2013).
Inconclusive results are not listed. Where a call stands in place of a potency, no number is given. The source made the active and inactive calls. Calls follow the shape of the dose curve; as a rule, active = well fitted inhibition curve with a large enough effect; inconclusive = small, poorly fitted or top-dose-only effect; inactive = flat fitted curve, though single readings scatter.

Target: Galactokinase (Homo sapiens) (UniProt P51570)
Assay: qHTS for Inhibitors of Human Galactokinase (GALK): SAR round 3
Conditions: ADP detection luminescence, 1 h; series mostly up to 57.5 µM
How it was run: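 Human GALK (5 nM) with 35 µM ATP and 100 µM galactose in 20 mM HEPES pH 8.0, 5 mM MgCl2, 60 mM NaCl reacted 1 h at room temperature. Luminescent ADP detection was used; qHTS retest of cherry-picked actives.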

Galactokinase (Homo sapiens), sequence (P51570 whole entry, looked up): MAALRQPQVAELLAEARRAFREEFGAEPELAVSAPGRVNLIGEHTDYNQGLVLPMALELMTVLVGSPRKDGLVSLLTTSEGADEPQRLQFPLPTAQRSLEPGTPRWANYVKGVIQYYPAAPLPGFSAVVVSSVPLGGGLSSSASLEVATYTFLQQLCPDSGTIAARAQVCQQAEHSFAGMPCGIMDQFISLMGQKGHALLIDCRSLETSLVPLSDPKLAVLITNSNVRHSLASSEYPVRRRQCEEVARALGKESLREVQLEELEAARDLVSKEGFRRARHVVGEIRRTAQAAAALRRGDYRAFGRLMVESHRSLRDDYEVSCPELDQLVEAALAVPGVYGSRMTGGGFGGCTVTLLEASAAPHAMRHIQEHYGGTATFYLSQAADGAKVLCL

Row | Compound | Potency
1 | O=C1CCCC2=C1C(c1[nH]ncc1Cl)N=C(Nc1nc3cccc(Cl)c3o1)N2 (centres undefined) | inactive
2 | CC1=C(C(=O)Nc2ccc(Cl)cc2)C(c2ccccc2Br)N=C(Nc2nc3ccccc3o2)N1 (centres undefined) | inactive
3 | O=C1CCCC2=C1C(c1[nH]ncc1Cl)NC(=NCCc1ccccc1)N2 (centres undefined) | inactive
4 | O=C1CCCC2=C1C(c1ccccc1Br)N=C(Nc1nc3ccccc3o1)N2 (centres undefined) | 6.11 µM (active)
5 | COc1ccc2oc(NC3=NC(c4[nH]ncc4Cl)C4=C(CCCC4=O)N3)nc2c1 (centres undefined) | inactive
6 | Cc1ccc2oc(NC3=NC(c4[nH]ncc4Cl)C4=C(CCCC4=O)N3)nc2c1 (centres undefined) | inactive
7 | Cc1nc(C2=NC(c3ccccc3Cl)C3=C(CCCC3=O)N2)cs1 (centres undefined) | inactive
8 | CC1=C(C(=O)NC2CCCC2)C(c2[nH]ncc2Cl)N=C(Nc2nc3ccccc3o2)N1 (centres undefined) | inactive
9 | O=C1CCCC2=C1C(c1ccc(Cl)cc1)N=C(Nc1nc3ccccc3o1)N2 (centres undefined) | inactive
10 | O=C1CCCC2=C1C(c1[nH]ncc1Cl)NC(=NCc1ccco1)N2 (centres undefined) | inactive
11 | Cn1cnc(CN=C2NC3=C(C(=O)CCC3)C(c3[nH]ncc3Cl)N2)c1 (centres undefined) | inactive
12 | O=C1CCCC2=C1C(c1[nH]ncc1Cl)NC(=NCCc1cccnc1)N2 (centres undefined) | inactive
13 | O=C1CCCC2=C1C1(CCCC1)N=C(Nc1nc3cc(Cl)ccc3o1)N2 | inactive
14 | O=C1CC(c2ccccc2)CC2=C1C1(CCCC1)N=C(Nc1nc3ccccc3o1)N2 (centres undefined) | inactive
15 | O=C1CCCC2=C1C(c1[nH]ncc1Cl)N=C(Nc1nc3cc(Cl)ccc3o1)N2 (centres undefined) | inactive
16 | CCC1CCC2(C1)N=C(Nc1nc3ccccc3o1)NC1=C2C(=O)CCC1 (centres undefined) | inactive
17 | O=C1CCCC2=C1C(c1[nH]ncc1Cl)N=C(Nc1ccccc1)N2 (centres undefined) | inactive
18 | CC1=C(C(=O)NC2CC2)C(c2nn(C)cc2Cl)N=C(Nc2nc3ccccc3o2)N1 (centres undefined) | inactive
19 | Cc1noc(C)c1S(=O)(=O)Nc1ccc(C(=O)Nc2ccc(OC(F)(F)F)cc2)cc1 | inactive
20 | CC1=C(C(=O)Nc2nncs2)C(c2[nH]ncc2Cl)N=C(Nc2nc3ccccc3o2)N1 (centres undefined) | 12.2 µM (active)

Row | Compound | Potency
21 | COc1ccccc1C1N=C(Nc2nc3ccccc3o2)NC2=C1C(=O)CCC2 (centres undefined) | inactive
22 | Nc1ncc(S(=O)(=O)N2CCOCC2)s1 | inactive
23 | O=C1CCCC2=C1C(c1ccc(F)cc1)N=C(Nc1nc3ccccc3o1)N2 (centres undefined) | inactive
24 | O=C1CCCC2=C1C(c1[nH]ncc1Cl)N=C(Nc1nc3cc([S+](=O)([O-])N4CCOCC4)ccc3o1)N2 (centres undefined) | inactive
25 | CN(Cc1ccccc1)C(=O)C1CCN(Cc2cccc3ccccc23)CC1 | inactive
26 | O=C1CCCC2=C1C(c1[nH]ncc1Cl)NC(=S)N2 (centres undefined) | inactive
27 | CC1=C(C(=O)Nc2nc3ccccc3s2)C(c2[nH]ncc2Cl)N=C(Nc2nc3ccccc3o2)N1 (centres undefined) | inactive
28 | O=C1CCCC2=C1C1(CCCOC1)N=C(Nc1nc3ccccc3o1)N2 (centres undefined) | inactive
29 | CC1(C)CC(=O)C2=C(C1)NC(Nc1nc3ccccc3o1)=NC21CCCCC1 | inactive
30 | O=C1CCCC2=C1C(c1[nH]ncc1Cl)NC(=NCc1ccoc1)N2 (centres undefined) | inactive
31 | O=C1C2=C(CN1c1ccccc1)NC(Nc1nc3ccccc3o1)=NC2c1ccccc1Cl (centres undefined) | inactive
32 | O=C1CCCC2=C1C(c1[nH]ncc1Cl)NC(=NCCc1ccc(O)cc1)N2 (centres undefined) | inactive
33 | O=C1CCCC2=C1C(c1[nH]ncc1Cl)N=C(Nc1nc3cc([S+](=O)([O-])N4CCCC4)ccc3o1)N2 (centres undefined) | inactive
34 | O=C1CCCC2=C1C(c1[nH]ncc1Cl)NC(=NCc1ncc[nH]1)N2 (centres undefined) | inactive
35 | CC1=C(C(=O)n2ccc3ccccc32)C(c2ccccc2Br)N=C(Nc2nc3ccccc3o2)N1 (centres undefined) | inactive
36 | O=C1CCCC2=C1C(c1cccc(Cl)c1)N=C(Nc1nc3ccccc3o1)N2 (centres undefined) | inactive
37 | O=C1CCCC2=C1C(c1[nH]ncc1Cl)NC(=NCc1ccccn1)N2 (centres undefined) | inactive
38 | O=C1CCCC2=C1[C@@]1(CCC(c3ccccc3)C1)N=C(Nc1nc3ccccc3o1)N2 (some centres undefined) | inactive
39 | COC(=O)c1ccc2nc(NC3=NC(c4[nH]ncc4Cl)C4=C(CCCC4=O)N3)oc2c1 (centres undefined) | inactive
